High-throughput results from PubChem BioAssay.
PABP1 MLLE inh = blocks PAM2 peptide binding to the PABP1 MLLE domain. P11940. inhibition, % at 20 µM. GST-MLLE / FITC-PAM2 fluorescence polarization. actives 0.36% (n = 360,000). AID 588489; in the data active = inhibition above about 35%, passing the limit was not always enough
Efa HMGR inh = blocks class II HMG-CoA reductase of Enterococcus faecalis; purified E. faecalis HMGR, NADPH absorbance 340 nm kinetic; inhibition, % at 10 µM; actives 0.41% (n = 190,000); AID 1066;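 active = inhibition above a set limit, the median over all tested compounds plus 3 SD, cut at about 9.5% in these data; inconclusive = no clear call, values can overlap the other calls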;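 note: enzyme runs in reverse so mevalonate oxidation gives rising NADPH absorbance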
eIF4H inh = inhibitors of RNA binding by human eIF4H | Q15056 | eIF4H fluorescence polarization binding assay | inhibition, % at 35 µM | actives 0.94% (n = 290,000) | AID 2012;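 note: calls also rest on retests at 20 µM and on dose response follow-up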
PABP polyA inh = blocks human PABP binding to poly(A) RNA. actives 1% (n = 290,000). AID 2014. calls only at 35 µM. P11940. fluorescence polarization;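 note: calls also rest on retests at 20 µM and on dose response follow-up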
PHOSPHO1 inh = PHOSPHO1 (human) inhibition; actives 1.1% (n = 290,000); inhibition, % at 13.3 µM; Q8TCT1; recombinant PHOSPHO1, absorbance phosphatase assay; AID 1565; in the data active = inhibition above about 60%
Target sequence (Q8TCT1 whole entry, looked up): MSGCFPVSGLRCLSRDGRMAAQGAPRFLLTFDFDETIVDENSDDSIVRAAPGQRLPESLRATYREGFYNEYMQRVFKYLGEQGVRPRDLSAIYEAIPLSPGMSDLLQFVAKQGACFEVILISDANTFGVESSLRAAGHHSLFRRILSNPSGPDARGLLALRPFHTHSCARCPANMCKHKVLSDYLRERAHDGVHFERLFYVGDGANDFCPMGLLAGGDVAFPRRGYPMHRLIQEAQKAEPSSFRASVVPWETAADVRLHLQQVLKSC
Each line names hits and unclear results; the compound was inactive in the other large screens. Shown are actives, neighbours in structure and some others; about 2.4% of the full set was active somewhere. Unless noted, the rule behind the calls is not given here.

O=C(COc1ccccc1-c1ccccc1)NN=C1CCCC1	PABP polyA inh inconclusive, PHOSPHO1 inh 61
O=C(NC(=S)Nc1ccc(S(=O)(=O)N2CCCCC2)cc1)c1cccs1	PABP1 MLLE inh 44
COc1ccc(OC)c(NC(=O)CSc2nnc(Cc3cccn3C)n2CCc2ccccc2)c1	PHOSPHO1 inh 69
Cc1ccccc1OCc1n[nH]c(=S)n1Cc1ccccc1	none
O=C(O)COc1ccccc1C(Nc1cccnc1)c1cc(Cl)c2cccnc2c1O (stereo not given)	PHOSPHO1 inh 84
CCOC(=O)c1oc2ccc(CNCCO)c(Cl)c2c1C	Efa HMGR inh 10
CC(=O)Nc1ccc(S(=O)(=O)NCC(=O)N2CCN(S(=O)(=O)c3cccs3)CC2)cc1	PABP1 MLLE inh 43.2 (no result: Efa HMGR inh, eIF4H inh, PABP polyA inh, PHOSPHO1 inh)
CCCCN=Cc1c(C)[nH]n(-c2ccccc2)c1=S	PHOSPHO1 inh 68.5
CCOc1ccc(NC(=O)CN(C)C(=O)CSC(C)C(=O)Nc2cc(C)on2)cc1OCC (stereo not given)	PABP polyA inh active (no result: Efa HMGR inh)
N#Cc1c(NC(=O)c2ccc([N+](=O)[O-])o2)sc2c1CCC2	none (no result: Efa HMGR inh)
c1csc(-c2nnc(N3CCOCC3)c3ccccc23)c1	Efa HMGR inh 11
CCN=c1scc(C)n1/N=C/c1ccc(O)c(O)c1O	eIF4H inh 82, PABP polyA inh active
C=CCN1C(=O)/C(=C\c2ccc(Cl)cc2)N=C1SCC(=O)NC1CCCCC1	PABP1 MLLE inh 40
COc1ccc(C(C(=O)NC(C)(C)C)N(CCc2ccccc2)C(=O)CCC(=O)Nc2cc(C)on2)cc1 (stereo not given)	none (no result: Efa HMGR inh)
CCOC(=O)CC(=O)CSc1ccc2nnc(-c3ccc(F)cc3)n2n1	PHOSPHO1 inh 81.2
COc1ccc(CCNC(=O)c2sc(=S)n(C)c2N)cc1	PABP1 MLLE inh 43
CC(O)CNc1nc2ccccc2n1CC(=O)NC12CC3CC(CC(C3)C1)C2 (stereo not given)	none
Cc1cc(C(=O)OCC(=O)c2ccc(Br)s2)c(C)o1	eIF4H inh 70, PABP polyA inh active (no result: PABP1 MLLE inh)
O=C(NCC1CCCO1)c1cncc(Br)c1 (stereo not given)	none
C=CCN1C(=O)C2(NC(=O)c3ccccc3N2)c2ccccc21 (stereo not given)	none
COCCN(CCOC)S(=O)(=O)c1ccc(C(=O)Nc2c(C)n(C)n(-c3ccccc3)c2=O)cc1	none (no result: Efa HMGR inh)
Cc1cccc(NC(=O)C2CCN(C(=O)NCc3ccccc3)CC2)c1C	none (no result: Efa HMGR inh)
O=C(N/N=C\c1ccc(-c2ccc([N+](=O)[O-])cc2)o1)c1ccc2c(c1)OCO2	none
COC(=O)c1ccc(NC(=O)Cn2nc(C)c3ccccc3c2=O)cc1	none (no result: Efa HMGR inh)
CCOc1ccc(Nc2nc(Cc3nnc(SCC(=O)O)o3)cs2)cc1	eIF4H inh 48
COc1ccc(OC)c(NC(=O)CSc2ncccn2)c1	PHOSPHO1 inh 76
O=C(N/N=C/c1cccc(O)c1)c1ccccc1O	none (no result: Efa HMGR inh)
CC1SC(=S)N(c2ccc(N(C)C)cc2)C1=O (stereo not given)	none (no result: Efa HMGR inh)
O=C1CC(SC(=S)C2CCCC2=O)C(=O)N1 (stereo not given)	PABP1 MLLE inh 46 (no result: Efa HMGR inh, eIF4H inh, PABP polyA inh, PHOSPHO1 inh)
N#CCSc1nc2ccc(N3CCCCC3)cc2c(=O)n1Cc1ccccc1	PHOSPHO1 inh 66.7
COc1ccc(C(=O)N2CCCCC2c2cc(C(=O)NCc3ccccc3)no2)cc1 (stereo not given)	none (no result: Efa HMGR inh, eIF4H inh, PABP polyA inh, PHOSPHO1 inh)
CSCC[C@H](NC(=O)OC(C)(C)C)c1nnc(SCc2cccc(F)c2)o1	PHOSPHO1 inh 74
C[C@H](NC(=O)Nc1cccc(Br)c1)C(=O)O	none (no result: Efa HMGR inh)
O=C(N/N=C1\CCc2ccccc21)c1ccccc1Cl	none
CN1C=CC2=C(C#N)C(N)C(C#N)(C#N)[C@H](c3ccccc3)[C@H]2C1 (stereo not given in full)	PABP1 MLLE inh 48, eIF4H inh inconclusive
NS(=O)(=O)c1ccc(NC(=O)c2ccc(S(=O)(=O)N3CCCCC3)cc2)cc1	none (no result: Efa HMGR inh, eIF4H inh, PABP polyA inh, PHOSPHO1 inh)
C=CCn1c(C)nnc1SCC(=O)NC1CCCCC1	none (no result: Efa HMGR inh)
CCCOC(=O)c1ccc(O)c(OC)c1	none
Cc1cc(C)n2cnnc2n1	none (no result: Efa HMGR inh)
